Consider 95 molecules from PubChem BioAssay AID1850 (Southern Research Specialized Biocontainment Screening …, 2009).

“And” between values parts separate entries of the source, which are not always exact repeats. Equal entries are not always repeated. In all, about 310,000 compounds went through this assay and about 1,000 (0.32%) were called active. The rule behind the calls is not given here. Only a sample is shown. Results with a measured potency or affinity are listed apart.

This assay can be described thus: Inhibition of PhoP regulon, Salmonella typhi GFP reporter cells, confirmation, 4 h (AID 1850).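 Note: 0% = induced wells with vehicle and 100% = uninduced wells.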 The settings on record: Salmonella Typhi PhoP-promoter GFP reporter, fluorescence, at 50 µM, hits give high values.
`COc1ccc(CCN2CC(C(=O)NCCc3ccccc3C)CCC2=O)cc1` (stereo not given): the inhibition is 0.24% (inactive).

Regarding `O=C(Cc1ccccc1)N/N=C/c1cc(Br)cc(Br)c1O`, the inhibition is 6.54% (inactive).

As to `Oc1cccc(/C=N/N=C/c2cccc(O)c2O)c1O`, the inhibition is 21.8% (inactive).

Turning to `O/N=C/c1cc(Br)ccc1OCc1ccc(F)cc1`, the inhibition was 3.46% (inactive).

As to `Oc1c(Br)cc(Br)cc1/C=N/N1CCN(Cc2ccccc2)CC1`, the inhibition is -8.57% (inactive).

For `CN(/N=C/c1cc(Br)cc(Br)c1O)c1ccccc1`, the inhibition was 2.46% (inactive).

Take `Oc1cccc(C=NCc2ccccc2)c1`: the inhibition was -11.2% (inactive).

On to `COc1cc(Br)cc(/C=N/NC(=O)Cc2ccccc2)c1O`, for which the inhibition is 5.08% (inactive).

Take `Oc1c(C=NCc2ccc(F)cc2)[nH]c2ccc(Br)c(Cl)c12`: the inhibition is -22.5% (inactive).

As for `CCN(CC)CC(C)CNC(=O)CC(C(=O)N1CCc2ccccc21)n1ccnc1` (stereo not given), the inhibition is -1.96% (inactive).

For `CC1(C)C2(C#N)C(N)=NC3(OCCO3)C12C#N` (stereo not given), the inhibition was 4.42% (inactive).

In the case of `Cc1ccc(S(=O)(=O)N(C)c2ccc(N)cc2)cc1`, the inhibition is 8.98% (inactive).

Regarding `Cc1ccc2nc(SCc3nc4cc(Cl)ccc4c(=O)[nH]3)[nH]c2c1`, the inhibition is -3.53% (inactive).

Consider `COc1cccc(C2C(=O)N(C3CCCCC3)CC(=O)N2Cc2ccc(F)cc2)c1` (stereo not given), for which the inhibition was -2.24% (inactive).

`CN1CCN(CC/C=C2/c3ccccc3Sc3ccc(S(=O)(=O)N(C)C)cc32)CC1`: the inhibition is 3.38% (inactive).

On to `OCCN1CCN(CC/C=C2/c3ccccc3Sc3ccc(Cl)cc32)CC1`, for which the inhibition is 5.06% (inactive).

Regarding `CN1CCN(CCC=C2c3ccccc3Sc3ccc(S(=O)(=O)N(C)C)cc32)CC1`, the inhibition is -2.21% (inactive).

Consider `CC[N+](C)(C)CC/C=C1/c2ccccc2Sc2ccc(Cl)cc21`, for which the inhibition was 5.02% (inactive).

For the molecule `OCCN1CCN(CC/C=C2/c3ccccc3Sc3ccc(C(F)(F)F)cc32)CC1`, the inhibition was -0.41% (inactive).

As for `C[N+](C)(C)CC/C=C1/c2ccccc2CSc2ccccc21`, the inhibition is -7.79% (inactive).

`O=C1[C@@H]2Cc3c([nH]c4ccccc34)C(c3ccc(Cl)cc3)N2C(=O)CN1CCO` (stereo not given in full): the inhibition was 3.36% (inactive).

Take `CC(=O)NC(=S)Nc1ccccc1N1CCCCC1`: the inhibition was -7.09% (inactive).

As for `COc1ccc(-c2nnc(-c3ccccc3O)o2)cc1`, the inhibition was 3.32% (inactive).

On to `CCC(C(=O)N1CCCCCC1)n1nc(C)n2c(cc3occc32)c1=O` (stereo not given), for which the inhibition was -32.5% (inactive).

Regarding `CS(=O)(=O)N(CC(=O)Nc1ccccc1C(=O)NCc1ccco1)c1ccc2c(c1)OCCO2`, the inhibition was -8.68% (inactive).

On to `Cc1c(C(=O)N2CCOCC2)sc2ncn(CC(=O)N3CCC(C)CC3)c(=O)c12`, for which the inhibition was 0.7% (inactive).

`Clc1ccc(COC(Cn2ccnc2)c2ccc(Cl)cc2Cl)cc1` (stereo not given): the inhibition is -0.54% (inactive).

On to `Clc1ccc(COC(Cn2ccnc2)c2ccc(Cl)cc2Cl)c(Cl)c1` (stereo not given), for which the inhibition is -1.14% (inactive) and 1.85% (inactive).

As to `Cn1ccsc1=NC(=O)c1ccc(S(=O)(=O)C(F)F)cc1`, the inhibition is 2.31% (inactive).

`CCOc1ccccc1-c1nc(-c2ccc(NC(=O)Cc3ccccc3OC)cc2)no1`: the inhibition was 1.73% (inactive) and -10.4% (inactive).

Regarding `O=C(C[n+]1ccn(-c2ccccc2)c1)c1ccc([N+](=O)[O-])cc1`, the inhibition was 4.4% (inactive).

As for `O=C(Cn1c[n+](CC(=O)c2ccc([N+](=O)[O-])cc2)cn1)c1ccc([N+](=O)[O-])cc1`, the inhibition was 7.72% (inactive) and 18.6% (inactive).

As to `O=C(Cn1cc[n+](CC(=O)c2ccccc2)c1)c1ccccc1`, the inhibition was 18.8% (inactive).

Regarding `C[n+]1ccn(CC(=O)c2ccc(Cl)cc2)c1`, the inhibition is -7.58% (inactive).

Take `O=c1c(/C=N\NS(=O)(=O)c2ccccc2)coc2ccc(Cl)cc12`: the inhibition was -7.39% (inactive).

As to `C/C(=C\c1ccccc1)CN1CCN(C(C)C)C(CCO)C1` (stereo not given), the inhibition was -0.3% (inactive).

With `CC1=CC(c2ccccc2)n2ncnc2N1` (stereo not given), the inhibition is 3.87% (inactive).

With `COC/C=C/C1=CC2=CC(=O)C(C)(OC(=O)c3cnc4ccccc4n3)C(=O)C2=CN1CCc1ccccn1` (stereo not given), the inhibition was 0.66% (inactive).

Consider `CC(C)c1ccccc1OCC(O)CN(CC(O)COc1cccc2ccccc12)C(C)C` (stereo not given), for which the inhibition is -6.27% (inactive).

On to `CCN(CCNCC(O)COCc1ccc(Cl)cc1)c1cccc(C)c1` (stereo not given), for which the inhibition is -1.24% (inactive).

For the molecule `Cc1c(Cl)cccc1NC(CC(=O)c1ccccc1)C(=O)OCC(=O)c1cccs1` (stereo not given), the inhibition is -2.54% (inactive).

Consider `Cc1ccc(S(=O)(=O)NNC2=NS(=O)(=O)c3ccccc32)c(C)c1`, for which the inhibition was 0.74% (inactive).

Consider `CC(=O)Nc1ccc(S(=O)(=O)NNC(=O)COc2cccc(C)c2)cc1`, for which the inhibition was 9.44% (inactive).

With `Cc1cccc(NC(=O)Nc2ccc(S(N)(=O)=O)cc2)c1`, the inhibition is -0.31% (inactive).

Consider `Cc1ccc(S(=O)(=O)NNC(=O)Nc2cccc(F)c2)c(C)c1`, for which the inhibition was -7.92% (inactive).

Consider `Cc1ccc(S(=O)(=O)NNc2ccccc2)cc1`, for which the inhibition is 32.1% (inactive).

Consider `Cc1ccc(S(=O)(=O)NNC(=O)C(=O)NNS(=O)(=O)c2ccc(C)cc2)cc1`, for which the inhibition was -7.52% (inactive).

In the case of `CCOC(=O)N1CCN(Cc2nc3cc(NC(=O)c4cccs4)ccc3n2C)CC1`, the inhibition was -16.8% (inactive).

Regarding `COc1cc(CNn2cn[nH]c2=S)ccc1OCC(=O)NC(C)(C)C`, the inhibition was -5.11% (inactive).

As for `CC(=O)N1CN2CN(C(C)=O)CC(C(=O)c3ccc([N+](=O)[O-])cc3)(C2)C1`, the inhibition is 5.88% (inactive).

Turning to `CCOC(=O)c1ccccc1NC(=O)CSc1nc2ccccc2n1CC(=O)N1CCCC1`, the inhibition was -7.2% (inactive).

For the molecule `Cc1nc2ccc(C(=O)Nc3ccc(N(C)C)cc3)cc2s1`, the inhibition was -5.67% (inactive).

On to `CN(C)c1ccc(/C=C/c2nc3ccccc3s2)cc1`, for which the inhibition was -9.15% (inactive).

Consider `CC(C)CNC(=O)C(=O)NCCCN1CCOCC1`, for which the inhibition is 3.18% (inactive).

Turning to `CCOc1ccc(N2C(=O)CC(NCCc3c[nH]c4ccccc34)C2=O)cc1` (stereo not given), the inhibition is 6.97% (inactive).

Take `CCOc1ccc(NC(=O)CSc2nc3ccccc3nc2N2CC(C)OC(C)C2)cc1` (stereo not given): the inhibition was -3.96% (inactive).

For the molecule `COc1ccc(CNC(=O)C2CCN(S(=O)(=O)c3ccc4c(c3)CC(C)N4C(C)=O)CC2)cc1` (stereo not given), the inhibition is 1.71% (inactive).

`CN(C)CCCN(C(=O)CCc1ccccc1)c1nc2ccc(Cl)cc2s1`: the inhibition was 0.73% (inactive).

Turning to `CN(C)CCCN(C(=O)COc1ccc(Cl)cc1)c1nc2c(F)cccc2s1`, the inhibition was 8.92% (inactive).

In the case of `CN(C)CCCN(C(=O)COc1ccccc1)c1nc2ccc(F)cc2s1`, the inhibition is -2.75% (inactive).

As to `COc1cccc2sc(N(CCCN(C)C)C(=O)COc3ccc(Cl)cc3)nc12`, the inhibition is -1.1% (inactive).

For the molecule `Cc1ccc2nc(N(CCCN(C)C)C(=O)COc3ccc(Cl)cc3)sc2c1`, the inhibition is 6.88% (inactive).

With `CN(C)CCCN(C(=O)CCc1ccccc1)c1nc2ccc(F)cc2s1`, the inhibition was 1.04% (inactive).

Turning to `Cc1ccc2nc(N(CCCN(C)C)C(=O)CCc3ccccc3)sc2c1`, the inhibition was -4.72% (inactive).

Take `CN(C)CCCN(C(=O)COc1ccc(Cl)cc1)c1nc2ccc(F)cc2s1`: the inhibition is 14% (inactive).

Take `CCOc1ccc(Oc2cc(N)cc([N+](=O)[O-])c2)cc1`: the inhibition is -14.2% (inactive).

In the case of `O=C(c1ccc(F)cc1F)N1CCN(c2n[nH]c(=O)[nH]c2=O)CC1`, the inhibition is -2.71% (inactive).

In the case of `COC(=O)c1nnn(CC(=O)NC(=O)Nc2c(C)cccc2C)c1C(=O)OC`, the inhibition was -3.97% (inactive).

Consider `CCN(CC(=O)NCCc1ccc(Cl)cc1)Cc1nc2ccccc2c(=O)[nH]1`, for which the inhibition is -9.11% (inactive).

Consider `Cc1ccc(NC(=O)CN2C(=O)S/C(=C\c3ccc(OCC(=O)O)c(Br)c3)C2=O)cc1`, for which the inhibition was -6.05% (inactive).

With `CC1(C)OC(=O)C(=CNc2ncccn2)C(=O)O1`, the inhibition is -4.83% (inactive).

In the case of `CCSc1nnc(NC(=O)CSc2ncccn2)s1`, the inhibition is -1.89% (inactive).

For `Cc1ccc(N2CC(NC(=O)C3CC3)CC2=O)cc1` (stereo not given), the inhibition is 9.02% (inactive).

For the molecule `Cn1c(N)c(C(=O)COC(=O)CN2C(=O)c3ccccc3C2=O)c(=O)n(C)c1=O`, the inhibition is -5.68% (inactive).

Turning to `CCN1CCN(CCCNC(=O)CCCn2nc(C)c3sc4ccccc4c3c2=O)CC1`, the inhibition is 0.59% (inactive).

Take `Cc1cc(Br)ccc1OCCNCc1ccccc1`: the inhibition is 11.4% (inactive).

`Clc1ccc(Cl)c(OCCCCNCc2ccccc2)c1`: the inhibition was 13.1% (inactive).

For the molecule `Cc1ccc(OCCOCCN(C)C)c(Cl)c1`, the inhibition was 2.62% (inactive).

In the case of `Brc1ccccc1OCCNCc1ccccc1`, the inhibition is 11.4% (inactive).

As to `COCCCNCCCOc1ccc(Cl)cc1Br`, the inhibition was 4.69% (inactive).

`CCOc1ccccc1OCCCNCc1ccccc1`: the inhibition is -6.34% (inactive).

Regarding `COCCNCCCOc1ccc(Br)cc1Cl`, the inhibition is 5.48% (inactive).

In the case of `CCN(CC)CCOCCOc1ccc(Cl)c2ccccc12`, the inhibition is 1.79% (inactive).

For `O=C(O)C1C2C=CC(C2)C1C(=O)NCCCN1CCCC1=O` (stereo not given), the inhibition was -1.57% (inactive).

In the case of `Cn1c(Cn2c(=O)sc3ccccc32)nnc1SCC(=O)N1CCCC1`, the inhibition was 0.97% (inactive).

As for `NS(=O)(=O)c1ccc(NCCCn2ccnc2)c([N+](=O)[O-])c1`, the inhibition is 9.73% (inactive).

`Cc1ccc(NC(=O)CCC(=O)NNC(=S)Nc2ccc(F)cc2F)cc1C`: the inhibition is -6.55% (inactive).

As to `O=C(CCC(=O)N1CCCC1)Nc1ccc(Cl)c(Cl)c1`, the inhibition was -7.42% (inactive).

As for `NNC(=O)C(=O)Nc1ccc(Cl)c(Cl)c1`, the inhibition is -4.15% (inactive).

As to `NCCc1nnc(SCC(=O)Nc2cccc(Cl)c2)o1`, the inhibition was 5.27% (inactive).

With `CC(=O)NC1C(=O)N=C(SCC(=O)Nc2cccc(Cl)c2)NC1=O` (stereo not given), the inhibition was 11.8% (inactive).

For `Cc1ccc(Cl)cc1NC(=O)CSC(N)=O`, the inhibition was -1.36% (inactive).

With `COc1cccc(NC(=O)CSC(N)=O)c1`, the inhibition was -6.88% (inactive).

As to `O=C(CSC1=NC(=O)C(c2ccccc2)C(=O)N1)Nc1ccccc1Cl` (stereo not given), the inhibition is 7.4% (inactive).

Consider `Cc1ccc(NC(=O)CSCC#N)cc1Cl`, for which the inhibition was -2.58% (inactive).

The term inhibition denotes the change of the read-out against control, counted positive when it falls.
